# PubChem BioAssay (EPA / NIEHS)
# Several values for one entry are separate records, joined by “and”; a condition that tells them apart may be missing. Identical values can stand only once. Activity calls are given as the source filed them. Rule for the calls: active = hit-call score of the fitted dose curve at least 0.9, where 1 is the maximum; inactive = score below 0.9.
# Read-out: Interleukin 17A (IL17A), IL17A (gene 3605)
# Test: BSK_BT_xIL17A: BioMAP Diversity Plus: BT Assay for Interleukin 17A (IL17A) Biomarker Activity (AID 2284229)
# Conditions: primary human B cells with PBMC
# Method: BSK_BT is a cell-based, multiplexed-readout assay that uses B cell and peripheral blood mononuclear cells, a human vascular primary cell co-culture, with measurements taken at 24 hours after chemical dosing in a microplate: 96-well plate.BSK_BT_xIL17A is an assay component measured in the BSK_BT assay. It measures secreted IL-17A related to regulation of gene expression using LumineX xMAP technology.Data from the assay component BSK_BT_xIL17A was analyzed at the endpoint, BSK_BT_xIL17A, in the positive analysis fitting direction relative to DMSO as the negative control and baseline of activity. Using a type of cytokine quantitation reporter, gain or loss-of-signal activity can be used to understand protein changes. To generalize the intended target to other relatable targets, this assay endpoint is annotated to the 'cytokine' intended target family, where the subfamily is 'interleukins'.
# The levels of cell surface (or secreted, indicated by the prefix "s") biomarker endpoints were measured by ELISA. Overt cytotoxicity to cells in confluent adherent cultures (all systems other than the BT system) was assessed by measuring total protein levels using sulforhodamine B (SRB) staining in parallel cultures at the time of biomarker measurements, indicated as SRB endpoints. For proliferation assays for adherent cell types, individual cell types are cultured at sub-confluence and relative cell numbers quantified by SRB staining at time points optimized for each system (48 h: 3C and CASM3C systems; 72 h: BT and HDF3CGF systems; 96 h: SAg system). SRB was performed by staining cells with 0.1% SRB after fixation with 10% TCA and reading wells at 560 nm.Viability and proliferation of PBMC (T cells) was quantified by Alamar Blue reduction for the SAg and BT systems. For PBMC viability (referred to as PBMC Cytotoxicity within the assay endpoint names), cells were plated (75,000/well in a 96-well plate) and then chemical samples added for 1 h before addition of activators, SEB and TSST-1 (20 ng/mL final concentration each). Cells were incubated for 90 h. Then, Alamar Blue (20 uL/well) (Invitrogen, Cat DAL1100) was added for 6 h, and the plates were read with a fluorescence microplate reader at 546/580 nm (excitation/emission). For PBMC proliferation, cells were plated and activated as above but incubated for only 16 h prior to addition of Alamar Blue. Plates were read after 6 h.
SMILES,AC50,outcome
CN(C)c1ccc(C(c2ccccc2)c2ccc(N(C)C)cc2)cc1,20 µM (active),
CCCCCCCCCCCCCCCCCC[N+](C)(C)C,1.36 µM (active),
Cc1cccnc1,,inactive
CN(C)CCC(c1ccc(Cl)cc1)c1ccccn1 (stereo not given),,inactive
CCCCCCCCCC/C=C/C1CC(=O)OC1=O (stereo not given),,inactive
Sc1nc2ccccc2s1,,inactive
CC[N+](CC)(CC(=O)Nc1c(C)cccc1C)Cc1ccccc1,,inactive
COC(=O)/C=C\C(=O)OC,,inactive
CCCCCCC(O)CCCCCCCCCCC(=O)OC (stereo not given),,inactive
CC(C)CC(=O)CC(C)CC(C)C (stereo not given),,inactive
OC(C(F)(F)F)(C(F)(F)F)C(O)(C(F)(F)F)C(F)(F)F,31 µM (active) and 24 µM (active),
Oc1cccc2ccccc12,,inactive
CCCCCCCCCCC1CO1 (stereo not given),,inactive
Cc1cc(-n2nc3ccc(Cl)cc3n2)c(O)c(C(C)(C)C)c1,,inactive
O=C(C(=O)c1ccccc1)c1ccccc1,,inactive
